Values joined by “and” are separate entries in the source; they are usually repeats but may differ in a detail not shown here. Equal entries are not always repeated. Hit rate of the full screen: of about 5,500 compounds, about 2,000 (36%) were called active. Roughly 18% stayed inconclusive and do not appear here. No stated cut-off is given here; in the data, active means normalized growth mostly below about 0.91 (no sharp cut-off); inconclusive means no clear call, values can overlap the other calls; inactive means mostly above about 0.92. This is one part of the list.
Assay: chemical genetic growth profiling, strain panel (AID 1159580);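 further: tested at 20 µM; growth read once vehicle control cultures reached saturation at 30 °C; 1 = growth at the plate median or of vehicle wells; lower values mean less growth of the strain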
Settings: growth OD

Measured: normalized growth

Nc1ccc(C(=O)O)c(O)c1
inactive: S. cerevisiae deletion strains, locus YKL009W, strain mrt4, active compounds read low 1 | S. cerevisiae deletion strains, locus YKL068W, active compounds read low 0.999 | S. cerevisiae deletion strains, locus YKL085W, strain MDH1 (second series), active compounds read low 0.995 | S. cerevisiae deletion strains, locus YKL085W, strain MDH1, active compounds read low 0.995 | S. cerevisiae deletion strains, locus YKL160W, strain elf1, active compounds read low 0.947 | S. cerevisiae deletion strains, locus YKL190W, strain CNB1, active compounds read low 1.01 | S. cerevisiae deletion strains, locus YKR001C, strain vps1, active compounds read low 0.992 | S. cerevisiae deletion strains, locus YKR026C, strain gcn3, active compounds read low 0.994 | S. cerevisiae deletion strains, locus YKR091W, strain srl3, active compounds read low 0.989 | S. cerevisiae deletion strains, locus YLL001W, strain dnm1, active compounds read low 0.924 | S. cerevisiae deletion strains, locus YLL026W, active compounds read low 1 | S. cerevisiae deletion strains, locus YLL041C, strain sdh2, active compounds read low 0.992 | S. cerevisiae deletion strains, locus YLR027C, strain aat2, active compounds read low 1 | S. cerevisiae deletion strains, locus YLR039C, strain RIC1, active compounds read low 1.02 | S. cerevisiae deletion strains, locus YLR058C, strain SHM2, active compounds read low 1.01 | S. cerevisiae deletion strains, locus YLR102C, strain apc9, active compounds read low 0.998 | S. cerevisiae deletion strains, locus YLR113W, strain HOG1, active compounds read low 1.03 and 1.02 | S. cerevisiae deletion strains, locus YLR221C, strain rsa3, active compounds read low 0.968 | S. cerevisiae deletion strains, locus YLR258W, strain gsy2, active compounds read low 1.01 | S. cerevisiae deletion strains, locus YLR262C, strain YPT6 (second series), active compounds read low 0.961 | S. cerevisiae deletion strains, locus YLR262C, strain YPT6, active compounds read low 1.06 | S. cerevisiae deletion strains, locus YLR268W, strain sec22, active compounds read low 0.99 | S. cerevisiae deletion strains, locus YLR320W, strain mms22, active compounds read low 0.954 | S. cerevisiae deletion strains, locus YLR330W, strain CHS5, active compounds read low 1.01 | S. cerevisiae deletion strains, locus YLR342W, strain FKS1 (second series), active compounds read low 1.04 | S. cerevisiae deletion strains, locus YLR342W, strain FKS1, active compounds read low 0.997 | S. cerevisiae deletion strains, locus YLR357W, strain rsc2, active compounds read low 0.955 | S. cerevisiae deletion strains, locus YLR370C, strain arc18, active compounds read low 0.995 | S. cerevisiae deletion strains, locus YLR371W, strain rom2, active compounds read low 0.997 | S. cerevisiae deletion strains, locus YLR384C, strain iki3, active compounds read low 0.994 | S. cerevisiae deletion strains, locus YLR418C, strain cdc73, active compounds read low 0.996 | S. cerevisiae deletion strains, locus YML016C, strain PPZ1, active compounds read low 1.01 | S. cerevisiae deletion strains, locus YML032C, strain rad52, active compounds read low 1 | S. cerevisiae deletion strains, locus YML120C, strain ndi1, active compounds read low 0.978 | S. cerevisiae deletion strains, locus YML124C, strain tub3, active compounds read low 0.996 | S. cerevisiae deletion strains, locus YMR058W, strain fet3, active compounds read low 0.995 | S. cerevisiae deletion strains, locus YMR078C, strain ctf18, active compounds read low 1 | S. cerevisiae deletion strains, locus YMR125W, strain sto1, active compounds read low 0.945 | S. cerevisiae deletion strains, locus YMR129W, active compounds read low 0.999 | S. cerevisiae deletion strains, locus YMR205C, strain PFK2, active compounds read low 0.939 | S. cerevisiae deletion strains, locus YMR223W, strain ubp8, active compounds read low 1 | S. cerevisiae deletion strains, locus YMR231W, strain pep5, active compounds read low 0.985 | S. cerevisiae deletion strains, locus YMR263W, strain SAP30, active compounds read low 1 | S. cerevisiae deletion strains, locus YMR307W, strain GAS1, active compounds read low 0.991 | S. cerevisiae deletion strains, locus YNL067W, strain RPL9B, active compounds read low 1.01 | S. cerevisiae deletion strains, locus YNL071W, strain lat1, active compounds read low 0.986 | S. cerevisiae deletion strains, locus YNL153C, strain GIM3, active compounds read low 0.998 | S. cerevisiae deletion strains, locus YNL183C, strain NPR1, active compounds read low 0.959 and 0.981 | S. cerevisiae deletion strains, locus YNL209W, strain ssb2, active compounds read low 0.997 | S. cerevisiae deletion strains, locus YNL233W, strain BNI4, active compounds read low 0.998 | S. cerevisiae deletion strains, locus YNL248C, strain rpa49, active compounds read low 0.967 | S. cerevisiae deletion strains, locus YNL250W, strain rad50, active compounds read low 1 | S. cerevisiae deletion strains, locus YNL271C, strain bni1, active compounds read low 0.985 | S. cerevisiae deletion strains, locus YNL298W, strain CLA4, active compounds read low 0.989 | S. cerevisiae deletion strains, locus YNL307C, strain MCK1, active compounds read low 1 | S. cerevisiae deletion strains, locus YNL322C, strain KRE1 (second series), active compounds read low 0.977 | S. cerevisiae deletion strains, locus YNL322C, strain KRE1, active compounds read low 1.01 | S. cerevisiae deletion strains, locus YNR049C, strain mso1, active compounds read low 0.994 | S. cerevisiae deletion strains, locus YNR052C, strain pop2, active compounds read low 0.998 | S. cerevisiae deletion strains, locus YOL006C, strain TOP1, active compounds read low 1.04 | S. cerevisiae deletion strains, locus YOL012C, strain htz1 0.886 | S. cerevisiae deletion strains, locus YOL147C, strain pex11, active compounds read low 0.999 | S. cerevisiae deletion strains, locus YOR001W, strain rrp6, active compounds read low 1.04 | S. cerevisiae deletion strains, locus YOR061W, strain CKA2, active compounds read low 1.01 | S. cerevisiae deletion strains, locus YOR069W, strain VPS5, active compounds read low 1.01 | S. cerevisiae deletion strains, locus YOR070C, strain gyp1, active compounds read low 0.995 | S. cerevisiae deletion strains, locus YOR080W, strain dia2, active compounds read low 1 | S. cerevisiae deletion strains, locus YOR083W, strain WHI5, active compounds read low 0.945 | S. cerevisiae deletion strains, locus YOR106W, strain vam3, active compounds read low 0.999 | S. cerevisiae deletion strains, locus YOR136W, strain idh2, active compounds read low 0.992 | S. cerevisiae deletion strains, locus YOR144C, strain elg1, active compounds read low 0.996 | S. cerevisiae deletion strains, locus YOR184W, strain ser1, active compounds read low 0.997 | S. cerevisiae deletion strains, locus YOR231W, strain MKK1, active compounds read low 1.01 and 1.04 | S. cerevisiae deletion strains, locus YOR265W, strain rbl2, active compounds read low 0.997 | S. cerevisiae deletion strains, locus YOR270C, strain vph1, active compounds read low 0.987 | S. cerevisiae deletion strains, locus YOR290C, strain snf2, active compounds read low 0.963 | S. cerevisiae deletion strains, locus YOR316C, strain cot1, active compounds read low 0.997 | S. cerevisiae deletion strains, locus YPL051W, strain arl3, active compounds read low 0.979 | S. cerevisiae deletion strains, locus YPL055C, strain LGE1, active compounds read low 1.01 | S. cerevisiae deletion strains, locus YPL078C, strain atp4, active compounds read low 0.946 | S. cerevisiae deletion strains, locus YPL106C, strain sse1, active compounds read low 0.968 | S. cerevisiae deletion strains, locus YPL240C, strain hsp82, active compounds read low 0.991 | S. cerevisiae deletion strains, locus YPL241C, strain CIN2, active compounds read low 1.01 | S. cerevisiae deletion strains, locus YPL256C, strain CLN2, active compounds read low 1.03 and 1.04 | S. cerevisiae deletion strains, locus YPR119W, strain clb2, active compounds read low 0.998 | S. cerevisiae deletion strains, locus YPR141C, strain kar3, active compounds read low 0.999 | S. cerevisiae deletion strains, locus YPR163C, strain tif3, active compounds read low 0.99 | S. cerevisiae deletion strains, locus YPR167C, strain met16, active compounds read low 1.01 | S. cerevisiae deletion strains, strain wtn01, active compounds read low 0.984 | S. cerevisiae strains, strain wild type, active compounds read low 1.01
